In paper PMC7862700, “An all-to-all approach to the identification of sequence-specific readers for epigenetic DNA modifications on cytosine”:

Assays:
Test in all cases: DAPPL (digital affinity profiling via proximity ligation, sequencing); 10 mM Tris-HCl pH 7.5, 50 mM NaCl, 1 mM DTT, 4% glycerol, room temperature, 30 min; GST-TFs on glutathione beads, 16-mer random dsDNA library, 0.1% formaldehyde crosslink after washing; high values mean tight binding
Conditions in all cases: protein: recombinant; tags: N-terminal GST; dsDNA, one strand shown
[1] = target: T1, ERF (Homo sapiens, UniProt P50548 1-548)
T1 sequence: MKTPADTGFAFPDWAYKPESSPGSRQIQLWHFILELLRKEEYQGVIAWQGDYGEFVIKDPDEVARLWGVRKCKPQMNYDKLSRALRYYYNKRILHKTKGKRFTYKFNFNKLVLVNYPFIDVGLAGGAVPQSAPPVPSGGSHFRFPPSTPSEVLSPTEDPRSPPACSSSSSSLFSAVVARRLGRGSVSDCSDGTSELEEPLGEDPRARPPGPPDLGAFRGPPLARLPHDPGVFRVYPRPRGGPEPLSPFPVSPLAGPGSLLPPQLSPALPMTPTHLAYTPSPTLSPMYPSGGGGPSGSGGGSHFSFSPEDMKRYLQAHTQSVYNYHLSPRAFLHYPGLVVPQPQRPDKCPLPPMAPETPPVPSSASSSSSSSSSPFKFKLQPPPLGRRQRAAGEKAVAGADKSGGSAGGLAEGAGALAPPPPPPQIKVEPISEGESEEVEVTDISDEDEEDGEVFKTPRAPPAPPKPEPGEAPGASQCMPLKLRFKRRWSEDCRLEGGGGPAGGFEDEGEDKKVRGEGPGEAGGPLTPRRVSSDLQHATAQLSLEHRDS
How it was run: (§1)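 After expression in yeast as GST fusions, human transcription factors were bound to glutathione beads, DNA-barcoded and mixed with a tag-only sample. The pools were incubated with 200 nmole of a 16-mer random double-stranded DNA library in Tris/NaCl/DTT/glycerol buffer (30 min, room temperature), washed and crosslinked with 0.1% formaldehyde. Proximity ligation with BsaI/T4 ligase ran for 1 h at 37 °C, before PCR amplification and sequencing on an Illumina NextSeq500. Binding signal is a hexamer's read frequency for a factor divided by its frequency for the tag-only sample.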

[2] = target: T2, ETV3L (Homo sapiens, UniProt Q6ZN32 1-361)
T2 sequence: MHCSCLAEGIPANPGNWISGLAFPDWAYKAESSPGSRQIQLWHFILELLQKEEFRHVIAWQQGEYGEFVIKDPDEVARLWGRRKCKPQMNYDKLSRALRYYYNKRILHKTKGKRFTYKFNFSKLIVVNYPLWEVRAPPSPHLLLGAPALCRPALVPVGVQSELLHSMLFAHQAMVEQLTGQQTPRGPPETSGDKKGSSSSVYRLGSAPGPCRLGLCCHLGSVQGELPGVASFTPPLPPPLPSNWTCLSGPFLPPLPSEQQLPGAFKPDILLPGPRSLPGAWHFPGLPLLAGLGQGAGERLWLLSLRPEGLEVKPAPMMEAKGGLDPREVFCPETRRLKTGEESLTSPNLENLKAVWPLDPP
How it was run: as §1

[3] = target: T3, ETS2 (Homo sapiens, UniProt P15036 1-469)
T3 sequence: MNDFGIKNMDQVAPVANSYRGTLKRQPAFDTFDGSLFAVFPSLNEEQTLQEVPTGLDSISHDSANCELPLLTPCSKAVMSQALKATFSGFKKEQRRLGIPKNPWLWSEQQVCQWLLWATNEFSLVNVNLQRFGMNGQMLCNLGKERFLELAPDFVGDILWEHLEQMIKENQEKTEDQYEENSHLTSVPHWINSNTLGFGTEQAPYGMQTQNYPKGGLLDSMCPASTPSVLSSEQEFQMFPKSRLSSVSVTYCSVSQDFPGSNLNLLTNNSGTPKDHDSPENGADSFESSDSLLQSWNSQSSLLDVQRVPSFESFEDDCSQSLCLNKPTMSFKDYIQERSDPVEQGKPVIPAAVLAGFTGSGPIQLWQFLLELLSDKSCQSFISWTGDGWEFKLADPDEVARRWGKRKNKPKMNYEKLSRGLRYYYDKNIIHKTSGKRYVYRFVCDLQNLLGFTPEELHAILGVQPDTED
How it was run: as §1

[4] = target: T4, SPDEF (Homo sapiens, UniProt O95238 1-335)
T4 sequence: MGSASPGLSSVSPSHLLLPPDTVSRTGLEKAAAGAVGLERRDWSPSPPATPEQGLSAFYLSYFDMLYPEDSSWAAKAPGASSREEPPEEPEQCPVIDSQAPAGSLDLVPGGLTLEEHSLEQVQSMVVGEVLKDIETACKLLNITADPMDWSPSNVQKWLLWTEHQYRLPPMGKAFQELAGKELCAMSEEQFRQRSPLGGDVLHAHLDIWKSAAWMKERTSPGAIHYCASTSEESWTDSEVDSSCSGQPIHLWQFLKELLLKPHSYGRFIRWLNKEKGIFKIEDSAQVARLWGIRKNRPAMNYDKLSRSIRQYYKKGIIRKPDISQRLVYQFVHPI
How it was run: as §1

[5] = target: T5, ETV7 (Homo sapiens, UniProt Q9Y603 1-341)
T5 sequence: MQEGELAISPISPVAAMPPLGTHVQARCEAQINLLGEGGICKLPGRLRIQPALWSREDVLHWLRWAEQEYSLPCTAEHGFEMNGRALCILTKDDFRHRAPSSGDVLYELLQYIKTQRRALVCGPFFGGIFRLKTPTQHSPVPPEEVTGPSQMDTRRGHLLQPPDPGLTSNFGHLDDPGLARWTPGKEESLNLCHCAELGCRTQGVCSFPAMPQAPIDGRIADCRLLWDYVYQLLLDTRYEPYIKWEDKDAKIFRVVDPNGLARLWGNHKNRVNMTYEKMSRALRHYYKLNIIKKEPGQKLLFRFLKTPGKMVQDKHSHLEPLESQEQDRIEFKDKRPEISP
How it was run: as §1

[6] = target: T6, ELF5 (Homo sapiens, UniProt Q9UKW6-2 1-255)
T6 sequence: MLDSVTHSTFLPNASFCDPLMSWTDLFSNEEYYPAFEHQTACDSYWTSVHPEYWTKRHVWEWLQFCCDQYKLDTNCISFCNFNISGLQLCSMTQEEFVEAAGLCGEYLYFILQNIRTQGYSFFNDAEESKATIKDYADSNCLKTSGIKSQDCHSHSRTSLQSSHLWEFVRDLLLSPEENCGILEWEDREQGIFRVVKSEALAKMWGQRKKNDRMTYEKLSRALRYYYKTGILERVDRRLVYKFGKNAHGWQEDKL
How it was run: as §1

[7] = target: T7, ETV3 (Homo sapiens, UniProt P41162-2 1-143)
T7 sequence: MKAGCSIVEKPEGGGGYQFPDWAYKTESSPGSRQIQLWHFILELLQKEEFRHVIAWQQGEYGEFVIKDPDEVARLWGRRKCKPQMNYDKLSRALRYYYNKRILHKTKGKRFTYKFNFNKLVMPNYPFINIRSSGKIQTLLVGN
How it was run: as §1

[8] = target: ETV6 (Homo sapiens, UniProt P41212 1-452)
ETV6, sequence (P41212 whole entry): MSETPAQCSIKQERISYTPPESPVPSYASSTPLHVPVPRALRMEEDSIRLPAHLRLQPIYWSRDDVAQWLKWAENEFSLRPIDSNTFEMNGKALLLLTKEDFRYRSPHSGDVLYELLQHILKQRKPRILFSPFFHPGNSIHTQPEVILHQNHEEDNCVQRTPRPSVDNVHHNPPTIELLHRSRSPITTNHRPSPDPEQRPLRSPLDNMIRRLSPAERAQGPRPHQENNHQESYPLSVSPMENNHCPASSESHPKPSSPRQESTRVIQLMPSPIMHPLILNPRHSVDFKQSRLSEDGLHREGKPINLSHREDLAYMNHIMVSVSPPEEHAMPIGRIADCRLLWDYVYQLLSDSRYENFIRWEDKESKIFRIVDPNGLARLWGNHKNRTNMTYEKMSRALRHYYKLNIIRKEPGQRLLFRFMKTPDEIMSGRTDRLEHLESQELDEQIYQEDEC
How it was run: as §1

Sequence | binding signal [1] | binding signal [2] | binding signal [3] | binding signal [4] | binding signal [5] | binding signal [6] | binding signal [7] | binding signal [8]
AATAAT | 1.52 fold enrichment (6-mer frequency, TF over GST control) | 1.35 fold enrichment (6-mer frequency, TF over GST control) | 1.42 fold enrichment (6-mer frequency, TF over GST control) | 1.21 fold enrichment (6-mer frequency, TF over GST control) | 1.23 fold enrichment (6-mer frequency, TF over GST control) | 1.29 fold enrichment (6-mer frequency, TF over GST control) | 1.27 fold enrichment (6-mer frequency, TF over GST control) | 1.34 fold enrichment (6-mer frequency, TF over GST control)
ATCTCC | 1.47 fold enrichment (6-mer frequency, TF over GST control) | 1.46 fold enrichment (6-mer frequency, TF over GST control) | 1.5 fold enrichment (6-mer frequency, TF over GST control) | 1.68 fold enrichment (6-mer frequency, TF over GST control) | 1.31 fold enrichment (6-mer frequency, TF over GST control) | 1.53 fold enrichment (6-mer frequency, TF over GST control) | 1.44 fold enrichment (6-mer frequency, TF over GST control) | 1.51 fold enrichment (6-mer frequency, TF over GST control)
TGCGCT | 1.33 fold enrichment (6-mer frequency, TF over GST control) | 1.21 fold enrichment (6-mer frequency, TF over GST control) | 1.43 fold enrichment (6-mer frequency, TF over GST control) | 1.19 fold enrichment (6-mer frequency, TF over GST control) | 1.17 fold enrichment (6-mer frequency, TF over GST control) | 1.15 fold enrichment (6-mer frequency, TF over GST control) | 1.24 fold enrichment (6-mer frequency, TF over GST control) | 1.24 fold enrichment (6-mer frequency, TF over GST control)
GATTAC | 1.13 fold enrichment (6-mer frequency, TF over GST control) | 1.07 fold enrichment (6-mer frequency, TF over GST control) | 1.1 fold enrichment (6-mer frequency, TF over GST control) | 1.13 fold enrichment (6-mer frequency, TF over GST control) | 1.08 fold enrichment (6-mer frequency, TF over GST control) | 1.11 fold enrichment (6-mer frequency, TF over GST control) | 1.07 fold enrichment (6-mer frequency, TF over GST control) | 1.13 fold enrichment (6-mer frequency, TF over GST control)
ATTATA | 1.3 fold enrichment (6-mer frequency, TF over GST control) | 1.33 fold enrichment (6-mer frequency, TF over GST control) | 1.37 fold enrichment (6-mer frequency, TF over GST control) | 1.23 fold enrichment (6-mer frequency, TF over GST control) | 1.37 fold enrichment (6-mer frequency, TF over GST control) | 1.24 fold enrichment (6-mer frequency, TF over GST control) | 1.28 fold enrichment (6-mer frequency, TF over GST control) | 1.3 fold enrichment (6-mer frequency, TF over GST control)
CTTCTG | 1.28 fold enrichment (6-mer frequency, TF over GST control) | 1.47 fold enrichment (6-mer frequency, TF over GST control) | 1.34 fold enrichment (6-mer frequency, TF over GST control) | 1.26 fold enrichment (6-mer frequency, TF over GST control) | 1.2 fold enrichment (6-mer frequency, TF over GST control) | 1.39 fold enrichment (6-mer frequency, TF over GST control) | 1.28 fold enrichment (6-mer frequency, TF over GST control) | 1.38 fold enrichment (6-mer frequency, TF over GST control)
TAAACG | 1.11 fold enrichment (6-mer frequency, TF over GST control) | 1.07 fold enrichment (6-mer frequency, TF over GST control) | 1.16 fold enrichment (6-mer frequency, TF over GST control) | 1.11 fold enrichment (6-mer frequency, TF over GST control) | 1.1 fold enrichment (6-mer frequency, TF over GST control) | 1.1 fold enrichment (6-mer frequency, TF over GST control) | 1.15 fold enrichment (6-mer frequency, TF over GST control) | 1.14 fold enrichment (6-mer frequency, TF over GST control)
TTTGAA | 1.11 fold enrichment (6-mer frequency, TF over GST control) | 1.19 fold enrichment (6-mer frequency, TF over GST control) | 1.23 fold enrichment (6-mer frequency, TF over GST control) | 1.15 fold enrichment (6-mer frequency, TF over GST control) | 1.17 fold enrichment (6-mer frequency, TF over GST control) | 1.1 fold enrichment (6-mer frequency, TF over GST control) | 1.22 fold enrichment (6-mer frequency, TF over GST control) | 1.23 fold enrichment (6-mer frequency, TF over GST control)
TGAATT | 1.14 fold enrichment (6-mer frequency, TF over GST control) | 1.17 fold enrichment (6-mer frequency, TF over GST control) | 1.16 fold enrichment (6-mer frequency, TF over GST control) | 1.11 fold enrichment (6-mer frequency, TF over GST control) | 1.21 fold enrichment (6-mer frequency, TF over GST control) | 1.13 fold enrichment (6-mer frequency, TF over GST control) | 1.16 fold enrichment (6-mer frequency, TF over GST control) | 1.03 fold enrichment (6-mer frequency, TF over GST control)
TTTTCG | 1.25 fold enrichment (6-mer frequency, TF over GST control) | 1.41 fold enrichment (6-mer frequency, TF over GST control) | 1.26 fold enrichment (6-mer frequency, TF over GST control) | 1.16 fold enrichment (6-mer frequency, TF over GST control) | 1.2 fold enrichment (6-mer frequency, TF over GST control) | 1.3 fold enrichment (6-mer frequency, TF over GST control) | 1.25 fold enrichment (6-mer frequency, TF over GST control) | 1.09 fold enrichment (6-mer frequency, TF over GST control)
TATTCA | 1.36 fold enrichment (6-mer frequency, TF over GST control) | 1.43 fold enrichment (6-mer frequency, TF over GST control) | 1.34 fold enrichment (6-mer frequency, TF over GST control) | 1.28 fold enrichment (6-mer frequency, TF over GST control) | 1.23 fold enrichment (6-mer frequency, TF over GST control) | 1.24 fold enrichment (6-mer frequency, TF over GST control) | 1.23 fold enrichment (6-mer frequency, TF over GST control) | 1.3 fold enrichment (6-mer frequency, TF over GST control)
TTGATA | 1.24 fold enrichment (6-mer frequency, TF over GST control) | 1.27 fold enrichment (6-mer frequency, TF over GST control) | 1.15 fold enrichment (6-mer frequency, TF over GST control) | 1.13 fold enrichment (6-mer frequency, TF over GST control) | 1.23 fold enrichment (6-mer frequency, TF over GST control) | 1.21 fold enrichment (6-mer frequency, TF over GST control) | 1.25 fold enrichment (6-mer frequency, TF over GST control) | 1.14 fold enrichment (6-mer frequency, TF over GST control)
CCCGAC | 1.29 fold enrichment (6-mer frequency, TF over GST control) | 1.41 fold enrichment (6-mer frequency, TF over GST control) | 1.27 fold enrichment (6-mer frequency, TF over GST control) | 1.44 fold enrichment (6-mer frequency, TF over GST control) | 1.37 fold enrichment (6-mer frequency, TF over GST control) | 1.38 fold enrichment (6-mer frequency, TF over GST control) | 1.25 fold enrichment (6-mer frequency, TF over GST control) | 1.42 fold enrichment (6-mer frequency, TF over GST control)
TCCATG | 1.1 fold enrichment (6-mer frequency, TF over GST control) | 1.17 fold enrichment (6-mer frequency, TF over GST control) | 1.1 fold enrichment (6-mer frequency, TF over GST control) | 1.1 fold enrichment (6-mer frequency, TF over GST control) | 1.03 fold enrichment (6-mer frequency, TF over GST control) | 1.11 fold enrichment (6-mer frequency, TF over GST control) | 1.19 fold enrichment (6-mer frequency, TF over GST control) | 1.2 fold enrichment (6-mer frequency, TF over GST control)
TCGCTC | 1.35 fold enrichment (6-mer frequency, TF over GST control) | 1.37 fold enrichment (6-mer frequency, TF over GST control) | 1.32 fold enrichment (6-mer frequency, TF over GST control) | 1.19 fold enrichment (6-mer frequency, TF over GST control) | 1.02 fold enrichment (6-mer frequency, TF over GST control) | 1.25 fold enrichment (6-mer frequency, TF over GST control) | 1.11 fold enrichment (6-mer frequency, TF over GST control) | 1.28 fold enrichment (6-mer frequency, TF over GST control)
